The text below walks through data of PubChem BioAssay (EPA / NIEHS).

As a reminder, the AC50 is the midpoint of the concentration-response curve, whichever way the signal moves.

Inconclusive results are not listed. Calls of active or inactive are those of the source. Rule for the calls: active = hit-call score of the fitted dose curve at least 0.9, where 1 is the maximum; inconclusive = response in the unintended direction; inactive = score below 0.9.

Sequence of Cellular tumor antigen p53 (Homo sapiens) (P04637 whole entry, looked up): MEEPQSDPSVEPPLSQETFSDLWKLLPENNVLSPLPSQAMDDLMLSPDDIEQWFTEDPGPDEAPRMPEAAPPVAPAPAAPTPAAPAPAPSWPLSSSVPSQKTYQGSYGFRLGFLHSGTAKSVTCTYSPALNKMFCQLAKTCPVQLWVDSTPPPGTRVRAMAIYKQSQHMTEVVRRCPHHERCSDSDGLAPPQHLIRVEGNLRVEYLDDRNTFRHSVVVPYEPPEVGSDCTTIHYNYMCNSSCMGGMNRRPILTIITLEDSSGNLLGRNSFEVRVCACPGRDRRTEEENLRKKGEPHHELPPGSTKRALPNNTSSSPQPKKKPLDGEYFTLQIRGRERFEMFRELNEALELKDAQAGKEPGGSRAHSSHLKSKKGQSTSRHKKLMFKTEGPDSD

The first assay has as its target Cellular tumor antigen p53 (Homo sapiens) (UniProt P04637). Nature of the assay: TOX21_p53_BLA_p5_ratio: Tox21 HCT-116 p53 Agonism Beta-lactamase Assay, Ratio, Phase 5 (AID 2283599). In short, it runs like this: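 Beta-lactamase reporter ratio (blue 460 nm over green 530 nm, 405 nm excitation) after 2 h CCF4-AM loading, in HCT-116 cells exposed 16 h at 37 C to compounds pinned at 217-fold dilution. Increases relative to DMSO baseline scored.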
Turning to `c1csc(-c2ccc(-c3cccs3)s2)c1`, the AC50 was 59.3 µM (active). On to `Cc1cccc(N=Nc2ccc(N(C)C)cc2)c1`, for which the result was inactive.

Turning to `O=C(CCl)Nc1ccccc1`, the outcome was inactive.

Regarding `CCOC(=O)CC(=O)CCl`, the result was inactive. Same read-out and setting: with `C=CCc1ccccc1O` the entry was “inactive”. Same read-out and setting: in the case of `O=CCCl` it was “inactive”. The same measure, in the same setting: with `CC1(C)[C@H](C(=O)O[C@H](C#N)c2cccc(Oc3ccccc3)c2)[C@@H]1/C=C(\Cl)C(F)(F)F` the entry was “inactive”; with `Cc1cc(Cl)ccc1O`, “inactive”; with `CC(C)(c1ccccc1)c1cc(-n2nc3ccccc3n2)c(O)c(C(C)(C)c2ccccc2)c1`, “inactive”. Turning to `CCOP(=S)(OCC)O/N=C(\C#N)c1ccccc1`, the outcome was inactive. With `CCOP(=S)(OCC)OP(=S)(OCC)OCC`, the result was inactive. Take `CN(N=O)C(N)=O`: the result was inactive. Same read-out and setting: in the case of `O=C(CCl)NCO` it was “inactive”. Same read-out and setting: in the case of `C=C(C)[C@@H]1CC=C(C=O)CC1` it was “inactive”.

Test system in the next assay: not listed separately
Nature of the assay: TOX21_p53_BLA_p5_viability: Viability Assessment in the Tox21 HCT-116 p53 Agonism Beta-lactamase Assay, Phase 5 (AID 2283600). Put shortly:
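Luciferase-coupled ATP quantitation of cells treated for 16 h (37C, 5% CO2) with test chemicals delivered in DMSO via a 217-fold dilution; 4000 cells/well; reagent incubated 30 min at room temperature before luminescence reading.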
Turning to `CCOP(=S)(OCC)SCSc1cc(Cl)ccc1Cl`, the molecule was called inactive. Still for that read-out and setting: with `CC(C)CP(=S)(S)CC(C)C` the entry was “inactive”; with `Oc1ccc(Cc2ccc(O)cc2)cc1`, “inactive”; with `CCCCCCCCCCCCN(C)C`, “inactive”. Take `O=C(Cl)OCCOCCOC(=O)Cl`: the outcome was inactive. With `Nc1nc(N)nc(Cl)n1`, the call was inactive. Same read-out and setting: with `CCN(CCO)CCO` the entry was “inactive”.

For a further assay, the target named is Cellular tumor antigen p53 (Homo sapiens) (UniProt P04637). Nature of the assay: TOX21_p53_BLA_p4_ratio: Tox21 HCT-116 p53 Agonism Beta-lactamase Assay, Ratio, Phase 4 (AID 2283601). In short, it runs like this:
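Signal is the blue/green (460nm/530nm) ratio of cleaved versus uncleaved CCF4-AM substrate, read after 2 h substrate loading. Cells were HCT116 carrying the p53-responsive beta-lactamase reporter, dosed 16 h at 37C, 5% CO2; CellTiter-Glo measured in parallel.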
As for `C#CCO`, the outcome was inactive. With `c1csc(-c2ccc(-c3cccs3)s2)c1`, the AC50 was 46.1 µM (active). For the molecule `Cc1cccc(N=Nc2ccc(N(C)C)cc2)c1`, the outcome was inactive. As to `O=C(CCl)Nc1ccccc1`, the outcome was inactive. As for `CCOC(=O)CC(=O)CCl`, the outcome was inactive.

In the case of `C=CCc1ccccc1O`, the result was inactive.

Consider `O=CCCl`, for which the outcome was inactive. The same measure, in the same setting: in the case of `CC1(C)[C@H](C(=O)O[C@H](C#N)c2cccc(Oc3ccccc3)c2)[C@@H]1/C=C(\Cl)C(F)(F)F` it was “inactive”. Turning to `Cc1cc(Cl)ccc1O`, the outcome was inactive. Still for that read-out and setting: with `O=NN1CCCCCC1` the entry was “inactive”; with `CC(C)(c1ccccc1)c1cc(-n2nc3ccccc3n2)c(O)c(C(C)(C)c2ccccc2)c1`, “inactive”; with `CC(C)CP(=S)(S)CC(C)C`, “inactive”. The same measure, in the same setting: in the case of `CCOP(=S)(OCC)O/N=C(\C#N)c1ccccc1` it was “inactive”; in that of `CCOP(=S)(OCC)OP(=S)(OCC)OCC`, “inactive”; in that of `CN(N=O)C(N)=O`, “inactive”.

For the molecule `O=C(CCl)NCO`, the result was inactive. The same measure, in the same setting: in the case of `O=C(Cl)OCCOCCOC(=O)Cl` it was “inactive”; in that of `Nc1nc(N)nc(Cl)n1`, “inactive”; in that of `CCN(CCO)CCO`, “inactive”.

Consider `C=C(C)[C@@H]1CC=C(C=O)CC1`, for which the result was inactive.

As for `CCCCOC(C)=O`, the outcome was inactive.
